Results taken from the supplement of paper PMC10849652.
The full data set covers some 7,900 targets. This sample favours those with a hit. About 0.6% of all pairs of compound and target were hits.

Experiments:
Test in all cases: log2 fold change, soluble protein after heating vs DMSO (PISA); higher = thermal stabilisation; K562 cells, 10 uM, 30 min; active = over 0.2 and 3.5 SD of the protein, either way, in both replicates (recomputed)
[1] = compound: CC1=C(C=C(C=C1)NC(=O)C2=CC(=CC=C2)C(C)(C)C#N)NC3=CC4=C(C=C3)N=CN(C4=O)C
Summary of the method: (§1)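 K562 cells at 2×10^6 cells/mL were treated for 30 min with 10 μM compound, and aliquots were heated for 3 min over 48°C-58°C before pooling. Extraction used PBS with 0.5% NP-40 at 4°C, and soluble protein was the supernatant after 21,000xg for 90 min, measured by TMTpro 16plex LC-MS/MS with channel sums equalised. Thermal stability values, relative to control samples and from duplicates, are log2 fold changes.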

[2] = compound: CC1=C(C=C(C=C1)NC(=O)C2=CC(=CC=C2)N(C)C)NC(=O)C3=CC=C(C=C3)O
Summary of the method: as §1

[3] = compound: CC1=CC=C(C=C1)SC2=C3C=C(SC3=CN=C2)C(=O)N
Summary of the method: as §1

[4] = compound: CC1=NC(=CC=C1)C2=C(N=C(N2)C(C)(C)C)C3=CC4=NC=CN=C4C=C3
Summary of the method: as §1

Nexturastat A = compound: CCCCN(Cc1ccc(C(=O)NO)cc1)C(=O)Nc1ccccc1 [Nexturastat A]
Summary of the method: as §1

vemurafenib = compound: CCCS(=O)(=O)Nc1ccc(F)c(C(=O)c2c[nH]c3ncc(-c4ccc(Cl)cc4)cc23)c1F [vemurafenib]
Summary of the method: as §1

[5] = compound: CCCS(=O)(=O)Nc1ccc(F)c(C(=O)c2c[nH]c3ncc(Cl)cc23)c1F
Summary of the method: as §1

[6] = compound: CCCc1cc(C)[nH]c(=O)c1CNC(=O)c1cc(-c2ccnc(N3CCN(C)CC3)c2)cc2c1cnn2C(C)C
Summary of the method: as §1

givinostat = compound: CCN(CC)Cc1ccc2cc(COC(=O)Nc3ccc(C(=O)NO)cc3)ccc2c1 [givinostat]
Summary of the method: as §1

barasertib = compound: CCN(CCCOc1ccc2c(Nc3cc(CC(=O)Nc4cccc(F)c4)[nH]n3)ncnc2c1)CCOP(=O)(O)O [barasertib]
Summary of the method: as §1

[7] = compound: CC[C@@H]1C(=O)N(C)c2cnc(Nc3ccc(C(=O)NC4CCN(C)CC4)cc3OC)nc2N1C1CCCC1
Summary of the method: as §1

volasertib = compound: CC[C@@H]1C(=O)N(C)c2cnc(Nc3ccc(C(=O)N[C@H]4CC[C@H](N5CCN(CC6CC6)CC5)CC4)cc3OC)nc2N1C(C)C [volasertib]
Summary of the method: as §1

[8] = compound: CC[C@H](C)N1C=C(C2=C(C=C(C=C21)C3=CN=C(C=C3)N4CCNCC4)C(=O)NCC5=C(C=C(NC5=O)C)C)C
Summary of the method: as §1

epoxomicin = compound: CC[C@H](C)[C@@H](C(=O)N[C@@H]([C@@H](C)O)C(=O)N[C@@H](CC(C)C)C(=O)[C@]1(CO1)C)NC(=O)[C@H]([C@@H](C)CC)N(C)C(=O)C [epoxomicin]
Summary of the method: as §1

[9] = compound: CCn1c(C(=O)N(C2CC2)C2CC2)cc2c3c(ncn3C)c(Nc3cc(C)n(C)n3)nc21
Summary of the method: as §1

[10] = compound: CCn1cc(-c2ccnc3[nH]c(-c4cccc(CN(C)C)c4)cc23)c(-c2ccc(NC(=O)N(C)C)cc2)n1
Summary of the method: as §1

[11] = compound: CN(C)CC(=O)Nc1ccc2[nH]c(=O)c3ccccc3c2c1
Summary of the method: as §1

rosiglitazone = compound: CN(CCOC1=CC=C(C=C1)C[C@H]2C(=O)NC(=O)S2)C3=CC=CC=N3 (racemic) [rosiglitazone]
Summary of the method: as §1

[12] = compound: CN1C2=C(C3=C1C(=O)N(N=C3)CC4=CC(=CC=C4)N)SC(=C2)S(=O)C
Summary of the method: as §1

[13] = compound: CN1CCC(CNc2ccc3ncc(-c4cccc(OC(F)(F)F)c4)n3n2)CC1
Summary of the method: as §1

Measured: log2 fold change

VWA8 (UniProt A3KMH1)
inactive: [1] -0.07 | [2] 0.042 | [3] 0.023 | [4] 0.019 | Nexturastat A -0.059 | vemurafenib 0.034 | [5] 0.011 | [6] 0.032 | givinostat 0.025 | barasertib 0.022 | [7] -0.027 | volasertib -0.071 | [8] 0.048 | epoxomicin -0.005 | [9] 0.002 | [10] -0.094 | [11] 0.056 | rosiglitazone 0.024 | [12] -0.01 | [13] -0.034

TOMM20 (UniProt Q15388)
UniProt Q15388, sequence (Q15388 whole entry, looked up): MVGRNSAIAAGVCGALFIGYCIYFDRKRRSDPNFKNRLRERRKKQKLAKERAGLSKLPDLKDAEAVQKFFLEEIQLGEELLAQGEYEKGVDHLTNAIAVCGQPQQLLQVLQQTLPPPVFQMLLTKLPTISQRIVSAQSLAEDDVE
active: [13] -0.271
inactive: [1] 0.058 | [2] 0.044 | [3] 0.04 | [4] -0.019 | Nexturastat A 0.019 | vemurafenib -0.024 | [5] 0.092 | [6] 0.026 | givinostat 0.011 | barasertib 0.021 | [7] -0.135 | volasertib -0.075 | [8] -0.068 | epoxomicin -0.089 | [9] 0.078 | [10] -0.017 | [11] -0.005 | rosiglitazone -0.022 | [12] -0.033

TMEM87B (UniProt Q96K49)
UniProt Q96K49, sequence (Q96K49 whole entry, looked up): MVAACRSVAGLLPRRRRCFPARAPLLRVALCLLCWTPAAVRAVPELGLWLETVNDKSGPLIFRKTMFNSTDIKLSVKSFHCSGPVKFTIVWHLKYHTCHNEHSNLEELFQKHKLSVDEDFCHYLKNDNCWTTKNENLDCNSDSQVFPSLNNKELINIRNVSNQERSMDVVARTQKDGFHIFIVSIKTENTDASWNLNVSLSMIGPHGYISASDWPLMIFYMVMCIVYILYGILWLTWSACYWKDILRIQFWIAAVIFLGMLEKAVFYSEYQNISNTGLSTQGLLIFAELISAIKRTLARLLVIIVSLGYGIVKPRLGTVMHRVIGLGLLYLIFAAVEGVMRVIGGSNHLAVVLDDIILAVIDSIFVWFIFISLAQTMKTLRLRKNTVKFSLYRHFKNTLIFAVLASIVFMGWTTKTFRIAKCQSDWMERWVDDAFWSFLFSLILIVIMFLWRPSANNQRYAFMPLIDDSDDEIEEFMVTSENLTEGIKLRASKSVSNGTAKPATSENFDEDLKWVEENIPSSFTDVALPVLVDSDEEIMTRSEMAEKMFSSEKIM
inactive: [1] -0.018 | [2] -0.013 | [3] 0.112 | [4] -0.008 | Nexturastat A -0.059 | vemurafenib -0.048 | [5] -0.028 | [6] 0.008 | givinostat -0.063 | barasertib 0.048 | [7] -0.088 | volasertib -0.148 | [8] 0.092 | epoxomicin 0.018 | [9] 0.002 | [10] -0.103 | [11] -0.016 | rosiglitazone 0 | [12] -0.143
active: [13] -0.436

TMEM214 (UniProt Q6NUQ4)
UniProt Q6NUQ4, sequence (Q6NUQ4 whole entry, looked up): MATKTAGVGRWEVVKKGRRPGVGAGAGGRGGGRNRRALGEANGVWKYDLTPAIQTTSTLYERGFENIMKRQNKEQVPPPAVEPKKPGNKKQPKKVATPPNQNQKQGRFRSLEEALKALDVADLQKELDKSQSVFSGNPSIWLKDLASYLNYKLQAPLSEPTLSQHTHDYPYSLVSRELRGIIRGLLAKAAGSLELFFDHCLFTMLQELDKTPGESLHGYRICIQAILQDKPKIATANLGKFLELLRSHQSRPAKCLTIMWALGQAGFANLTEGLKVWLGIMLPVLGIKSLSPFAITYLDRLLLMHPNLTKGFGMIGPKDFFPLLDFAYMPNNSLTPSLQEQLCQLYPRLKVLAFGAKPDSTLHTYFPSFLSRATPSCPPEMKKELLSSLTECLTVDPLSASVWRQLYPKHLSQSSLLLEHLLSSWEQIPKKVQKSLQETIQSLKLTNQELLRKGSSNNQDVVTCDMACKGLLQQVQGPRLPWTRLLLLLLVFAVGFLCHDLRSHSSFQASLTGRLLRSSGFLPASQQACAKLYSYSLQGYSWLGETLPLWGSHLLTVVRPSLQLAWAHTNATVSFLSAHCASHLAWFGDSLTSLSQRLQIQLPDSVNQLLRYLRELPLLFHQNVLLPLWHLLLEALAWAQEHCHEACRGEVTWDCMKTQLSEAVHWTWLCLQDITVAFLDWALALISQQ
inactive: [1] -0.038 | [2] -0.054 | [3] 0.023 | [4] 0.007 | Nexturastat A 0.062 | vemurafenib 0.046 | [5] 0.065 | [6] 0 | givinostat 0.021 | barasertib -0.03 | [7] -0.023 | [8] 0.075 | epoxomicin 0.032 | [9] -0.056 | [10] -0.023 | [11] 0.008 | rosiglitazone 0.046 | [12] 0.004 | [13] 0.148
active: volasertib -0.246

USP25 isoform 3 (UniProt Q9UHP3)
inactive: [1] 0.004 | [2] 0.008 | [3] -0.009 | [4] 0.045 | Nexturastat A -0.029 | vemurafenib 0.04 | [5] 0.027 | [6] 0.024 | givinostat 0.015 | barasertib 0.02 | [7] -0.085 | [8] 0.046 | epoxomicin 0.008 | [9] -0.016 | [10] -0.004 | [11] 0.041 | rosiglitazone 0.022 | [12] -0.03 | [13] -0.006
active: volasertib -0.297

TPR (UniProt P12270)
inactive: [1] -0.001 | [2] 0.023 | [3] -0.069 | [4] -0.047 | Nexturastat A -0.048 | vemurafenib 0.031 | [5] 0.012 | [6] 0.003 | givinostat -0.08 | barasertib 0 | [7] 0.095 | volasertib -0.034 | [8] -0.018 | epoxomicin 0 | [9] 0.055 | [10] 0.067 | [11] -0.03 | rosiglitazone -0.02 | [12] -0.005
active: [13] 0.297

TNFRSF8 (UniProt P28908)
UniProt P28908, sequence (P28908 whole entry, looked up): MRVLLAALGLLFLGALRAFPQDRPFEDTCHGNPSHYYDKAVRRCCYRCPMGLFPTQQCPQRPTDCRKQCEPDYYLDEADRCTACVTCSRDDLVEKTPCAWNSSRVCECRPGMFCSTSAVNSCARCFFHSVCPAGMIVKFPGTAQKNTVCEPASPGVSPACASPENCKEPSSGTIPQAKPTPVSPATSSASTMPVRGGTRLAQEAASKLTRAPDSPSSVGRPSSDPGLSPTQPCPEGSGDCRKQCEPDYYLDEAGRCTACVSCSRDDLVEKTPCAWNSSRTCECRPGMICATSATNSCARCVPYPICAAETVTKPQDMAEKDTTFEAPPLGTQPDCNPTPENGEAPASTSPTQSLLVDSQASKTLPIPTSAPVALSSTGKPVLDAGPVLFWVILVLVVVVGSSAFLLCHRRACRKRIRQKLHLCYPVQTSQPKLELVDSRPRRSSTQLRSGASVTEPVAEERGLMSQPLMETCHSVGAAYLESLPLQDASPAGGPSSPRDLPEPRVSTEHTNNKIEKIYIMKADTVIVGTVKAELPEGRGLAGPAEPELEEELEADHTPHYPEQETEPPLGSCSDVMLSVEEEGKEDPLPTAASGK
inactive: [1] -0.047 | [2] 0.01 | [3] -0.076 | [4] -0.005 | Nexturastat A 0.008 | vemurafenib -0.028 | [5] -0.015 | [6] 0.031 | givinostat -0.007 | barasertib -0.006 | [7] 0.134 | volasertib 0.011 | [8] -0.034 | epoxomicin 0.016 | [9] -0.003 | [10] -0.016 | [11] 0.009 | rosiglitazone -0.011 | [12] -0.051 | [13] 0.201

WDR43 (UniProt Q15061)
UniProt Q15061, sequence (Q15061 whole entry, looked up): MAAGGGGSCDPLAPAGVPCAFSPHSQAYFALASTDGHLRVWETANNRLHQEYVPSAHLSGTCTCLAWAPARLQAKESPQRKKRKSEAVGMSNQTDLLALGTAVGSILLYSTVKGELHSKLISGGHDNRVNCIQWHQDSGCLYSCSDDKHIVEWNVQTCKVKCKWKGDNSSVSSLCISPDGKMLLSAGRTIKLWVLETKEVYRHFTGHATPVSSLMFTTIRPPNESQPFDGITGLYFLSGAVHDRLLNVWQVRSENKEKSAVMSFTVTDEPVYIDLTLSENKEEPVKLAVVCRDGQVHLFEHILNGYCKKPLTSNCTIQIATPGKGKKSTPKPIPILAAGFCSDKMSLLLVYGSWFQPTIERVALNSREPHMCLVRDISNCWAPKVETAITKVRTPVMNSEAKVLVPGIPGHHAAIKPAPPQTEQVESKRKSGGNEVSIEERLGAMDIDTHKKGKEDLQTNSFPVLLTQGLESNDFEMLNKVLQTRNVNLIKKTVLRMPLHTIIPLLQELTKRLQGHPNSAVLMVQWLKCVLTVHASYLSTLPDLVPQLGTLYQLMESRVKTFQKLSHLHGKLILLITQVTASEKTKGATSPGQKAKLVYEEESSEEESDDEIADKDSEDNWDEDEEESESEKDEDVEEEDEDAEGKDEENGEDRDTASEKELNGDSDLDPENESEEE
inactive: [1] -0.015 | [2] 0.018 | [3] 0.009 | [4] -0.001 | Nexturastat A -0.097 | vemurafenib -0.027 | [5] 0.012 | [6] -0.061 | givinostat -0.007 | barasertib -0.033 | [7] 0.029 | volasertib -0.029 | [8] -0.04 | epoxomicin -0.026 | [9] 0 | [10] 0.036 | [11] 0.004 | rosiglitazone -0.025 | [12] -0.04 | [13] 0.192

UQCR10 (UniProt Q9UDW1)
UniProt Q9UDW1, sequence (Q9UDW1 whole entry, looked up): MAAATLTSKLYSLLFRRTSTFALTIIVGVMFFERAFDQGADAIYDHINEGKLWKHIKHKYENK
inactive: [1] 0.103 | [2] -0.086 | [3] 0.069 | [4] -0.014 | Nexturastat A -0.049 | vemurafenib -0.042 | [5] -0.018 | [6] 0.007 | givinostat -0.05 | barasertib -0.042 | [7] 0.093 | volasertib -0.102 | [8] -0.031 | epoxomicin 0.005 | [9] 0.088 | [10] -0.112 | [11] 0.008 | rosiglitazone 0.017 | [12] -0.016 | [13] 0.177

TMEM208 (UniProt Q9BTX3)
inactive: [1] -0.093 | [2] 0.005 | [3] 0.037 | [4] -0.022 | Nexturastat A -0.112 | vemurafenib -0.06 | [5] 0.035 | [6] -0.219 | givinostat 0.097 | barasertib -0.012 | [7] -0.071 | volasertib -0.208 | [8] -0.048 | epoxomicin -0.03 | [9] -0.046 | [10] -0.022 | [11] 0.274 | rosiglitazone 0.081 | [12] -0.02 | [13] 0.036

UBE4B isoform 4 (UniProt O95155)
UniProt O95155, sequence (O95155 whole entry, looked up): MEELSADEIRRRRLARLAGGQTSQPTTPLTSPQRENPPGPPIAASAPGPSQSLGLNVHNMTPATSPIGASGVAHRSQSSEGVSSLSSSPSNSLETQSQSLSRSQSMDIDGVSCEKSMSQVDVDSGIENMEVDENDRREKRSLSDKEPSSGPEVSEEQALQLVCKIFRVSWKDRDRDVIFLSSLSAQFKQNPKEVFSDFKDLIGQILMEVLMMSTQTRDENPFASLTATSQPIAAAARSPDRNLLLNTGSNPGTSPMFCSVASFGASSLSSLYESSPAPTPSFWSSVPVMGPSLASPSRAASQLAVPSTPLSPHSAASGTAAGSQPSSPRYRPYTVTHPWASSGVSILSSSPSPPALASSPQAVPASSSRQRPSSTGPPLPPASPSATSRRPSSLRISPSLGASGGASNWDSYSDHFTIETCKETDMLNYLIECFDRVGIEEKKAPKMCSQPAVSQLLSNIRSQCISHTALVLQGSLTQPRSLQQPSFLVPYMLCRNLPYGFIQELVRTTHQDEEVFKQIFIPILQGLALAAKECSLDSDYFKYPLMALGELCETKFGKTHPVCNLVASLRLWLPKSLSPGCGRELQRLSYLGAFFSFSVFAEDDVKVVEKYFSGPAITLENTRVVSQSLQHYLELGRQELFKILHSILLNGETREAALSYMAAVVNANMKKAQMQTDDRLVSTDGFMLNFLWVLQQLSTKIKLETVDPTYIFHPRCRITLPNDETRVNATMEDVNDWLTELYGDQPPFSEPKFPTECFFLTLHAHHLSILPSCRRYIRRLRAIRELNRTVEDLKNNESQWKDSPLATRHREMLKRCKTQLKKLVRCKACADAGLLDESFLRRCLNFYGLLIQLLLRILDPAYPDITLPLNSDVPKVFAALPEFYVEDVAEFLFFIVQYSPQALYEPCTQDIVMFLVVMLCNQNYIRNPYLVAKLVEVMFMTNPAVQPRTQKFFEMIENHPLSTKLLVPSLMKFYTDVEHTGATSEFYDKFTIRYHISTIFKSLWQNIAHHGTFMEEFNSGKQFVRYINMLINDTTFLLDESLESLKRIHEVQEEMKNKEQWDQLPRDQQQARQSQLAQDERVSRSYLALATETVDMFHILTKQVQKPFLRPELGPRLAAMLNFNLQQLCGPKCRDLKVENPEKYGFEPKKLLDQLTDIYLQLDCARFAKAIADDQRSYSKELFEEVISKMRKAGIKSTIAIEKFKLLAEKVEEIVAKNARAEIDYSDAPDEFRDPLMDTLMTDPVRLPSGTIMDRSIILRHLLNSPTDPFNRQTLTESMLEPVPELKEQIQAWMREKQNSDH
active: volasertib -0.229
inactive: [1] 0.007 | [2] -0.012 | [3] 0.001 | [4] 0.014 | Nexturastat A -0.017 | vemurafenib 0.024 | [5] 0.045 | [6] -0.008 | givinostat 0.008 | barasertib 0.042 | [7] -0.046 | [8] 0.024 | epoxomicin 0.023 | [9] 0 | [10] -0.005 | [11] 0.01 | rosiglitazone 0.05 | [12] -0.003 | [13] -0.079

USP15 (UniProt Q9Y4E8)
active: volasertib -0.32
inactive: [1] 0.025 | [2] -0.044 | [3] 0.023 | [4] 0.027 | Nexturastat A -0.001 | vemurafenib 0.04 | [5] 0.053 | [6] 0.041 | givinostat 0.025 | barasertib 0.06 | [7] -0.095 | [8] 0.066 | epoxomicin 0.03 | [9] -0.032 | [10] -0.056 | [11] 0.031 | rosiglitazone 0.058 | [12] -0.006 | [13] -0.129

WASHC2C, A0A096LPC5
inactive: [1] -0.059 | [2] 0.062 | [3] -0.107 | [4] -0.041 | Nexturastat A 0 | vemurafenib 0.039 | [5] -0.206 | [6] -0.101 | givinostat -0.012 | barasertib -0.037 | [7] 0.034 | volasertib -0.111 | [8] -0.03 | epoxomicin -0.016 | [9] 0.063 | [10] -0.132 | [11] 0.012 | rosiglitazone 0.067 | [12] 0.142
active: [13] -0.507

VPS18 (UniProt Q9P253)
inactive: [1] 0.051 | [2] -0.025 | [3] -0.029 | [4] -0.004 | Nexturastat A 0.04 | vemurafenib 0.017 | [5] 0.017 | [6] 0.004 | givinostat 0.035 | barasertib 0.088 | [7] -0.22 | [8] 0.086 | epoxomicin -0.019 | [9] -0.009 | [10] -0.059 | [11] 0.046 | rosiglitazone 0.042 | [12] 0.005 | [13] -0.231
active: volasertib -0.398

VPS16 (UniProt Q9H269)
UniProt Q9H269, sequence (Q9H269 whole entry, looked up): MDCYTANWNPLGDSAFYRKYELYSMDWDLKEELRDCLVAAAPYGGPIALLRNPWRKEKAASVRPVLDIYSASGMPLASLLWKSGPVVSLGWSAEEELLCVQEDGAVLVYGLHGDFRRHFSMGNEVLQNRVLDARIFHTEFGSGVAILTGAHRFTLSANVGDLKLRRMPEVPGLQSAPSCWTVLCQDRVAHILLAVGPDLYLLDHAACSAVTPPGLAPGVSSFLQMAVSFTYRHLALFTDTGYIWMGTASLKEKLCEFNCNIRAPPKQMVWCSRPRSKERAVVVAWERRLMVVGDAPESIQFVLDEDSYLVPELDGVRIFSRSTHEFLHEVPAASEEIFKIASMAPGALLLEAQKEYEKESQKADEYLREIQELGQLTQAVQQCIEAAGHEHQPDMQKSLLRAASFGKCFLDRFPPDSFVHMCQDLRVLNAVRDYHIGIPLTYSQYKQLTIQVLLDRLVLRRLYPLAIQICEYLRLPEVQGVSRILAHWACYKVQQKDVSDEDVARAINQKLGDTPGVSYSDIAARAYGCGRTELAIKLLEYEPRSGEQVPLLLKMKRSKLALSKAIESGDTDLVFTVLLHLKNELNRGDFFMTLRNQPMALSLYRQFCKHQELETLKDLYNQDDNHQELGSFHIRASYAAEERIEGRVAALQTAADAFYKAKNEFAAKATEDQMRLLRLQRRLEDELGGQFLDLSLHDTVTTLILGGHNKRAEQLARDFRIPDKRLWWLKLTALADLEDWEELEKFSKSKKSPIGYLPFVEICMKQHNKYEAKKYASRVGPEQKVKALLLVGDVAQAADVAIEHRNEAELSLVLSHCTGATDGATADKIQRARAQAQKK
active: volasertib -0.671
inactive: [1] 0.023 | [2] 0.011 | [3] 0.032 | [4] -0.013 | Nexturastat A 0.038 | vemurafenib 0.017 | [5] 0.109 | [6] 0 | givinostat 0.075 | barasertib -0.086 | [7] -0.244 | [8] 0.042 | epoxomicin 0.045 | [9] 0.003 | [10] -0.072 | [11] 0.083 | rosiglitazone 0.113 | [12] 0.026 | [13] -0.316

TNFAIP8 isoform 4 (UniProt O95379)
inactive: [1] -0.019 | [2] -0.013 | [3] -0.021 | [4] 0.051 | Nexturastat A -0.102 | vemurafenib 0.014 | [5] -0.102 | [6] -0.052 | givinostat 0.003 | barasertib 0.065 | [7] -0.015 | volasertib -0.414 | [8] 0.053 | epoxomicin 0.041 | [9] 0.07 | [10] -0.088 | [11] 0.022 | rosiglitazone 0.001 | [12] -0.084 | [13] -0.125
